# Measurements reported in PubChem BioAssay (EPA / NIEHS).
# “And” between values parts separate entries of the source, which are not always exact repeats. Equal entries are not always repeated. A structure can be active in one record and inactive in another. The source made the active and inactive calls. How the source made its calls: active means hit-call score of the fitted dose curve at least 0.9, where 1 is the maximum; inactive means score below 0.9.
# Test: ATG_Oct_MLP_CIS: Attagene CIS-FACTORIAL HepG2 Assay for human Octamer-Binding Transcription Factor (Oct) (AID 2282993)
# Conditions: HepG2 Attagene cis-factorial Oct reporter, mRNA; actives raise or lower the signal
# Experimental: ATG_CIS is a cell-based, multiplexed-readout assay that uses HepG2, a human liver cell line, with measurements taken at 24 hours after chemical dosing in a 24-well plate.ATG_Oct_MLP_CIS is one of 52 assay component(s) measured or calculated from the ATG_CIS assay. It is designed to make measurements of mRNA induction, a form of inducible reporter, as detected with fluorescence intensity signals by Reverse transcription polymerase chain reaction (RT-PCR) and Capillary electrophoresis technology.Data from the assay component ATG_Oct_MLP_CIS was analyzed into 1 assay endpoint. This assay endpoint, ATG_Oct_MLP_CIS, was analyzed with bidirectional fitting relative to DMSO as the negative control and baseline of activity. Using a type of inducible reporter, measures of mRNA for gain or loss-of-signal activity can be used to understand the reporter gene at the transcription factor-level as they relate to the gene POU2F1. Furthermore, this assay endpoint can be referred to as a primary readout, because this assay has produced multiple assay endpoints where this one serves a reporter gene function. To generalize the intended target to other relatable targets, this assay endpoint is annotated to the dna binding intended target family, where the subfamily is POU domain protein.
# Human liver HepG2 cells are transiently transfected with multiple reporter transcription units (MRTUs) in 6-well plates using FuGene 6 reagent (Roche; 3 ml FuGene/1 mg DNA). The MRTU constructs are regulated by a cis-regulating element (promoter). […] A major difference between the CIS and TRANS system is that in CIS activities of endogenous TFs are measured, whereas the TRANS assay evaluates changes in activities of exogenous, chimeric NR-Gal4 proteins. […] At the end of 24 hour incubation, total RNA was isolated using TriZol reagent (Invitrogen). The isolated RNA is then reverse-transcribed using oligo(dT) primer and Mo-MLV reverse transcriptase (Invitrogen) with DNAse I (Ambion) treatment for 30 min. The one-tenth of the produced cDNA was amplified by PCR using Taq DNA polymerase (Invitrogen) and two reporter sequence-specific primers. The PCR products were fluorescently labeled by primer extension with 6-arboxyfluorescein (6-FAM) 5'-labeled reporter sequence-specific primer (2 min at 95 C, 20 s at 68 C and 10 min at 72 C) and these products were digested with 5U of HpaI (New England Biolabs) for 2h at 37 C. The fragments were purified using Qiaquick PCR columns (Qiagen), analyzed on an ABI 3130xL genetic analyzer (Applied Biosystems) with peak positions identified by using a set of X-rhodamine (ROX)-labeled MapMarker1000 molecular weight standards (BioVentures). The raw capillary electrophoresis data was processed using Attagraph software (Attagene).
SMILES,AC50,outcome
Cc1nn(C)c(Oc2ccccc2)c1C=NOCc1ccc(C(=O)OC(C)(C)C)cc1,0.0401 µM (active),
c1ccc2[nH]c(-c3cscn3)nc2c1,,inactive
CCCN(CCC)C(=O)SCC,,inactive
COCCO,,inactive
CCN(CC)C(=O)c1cccc(C)c1,,inactive
N[C@@H](Cc1cc(I)c(Oc2ccc(O)c(I)c2)c(I)c1)C(=O)O,,inactive
CC(C)CCCCCCc1ccc(O)cc1,17.4 µM (active) and 17.1 µM (active),inactive
CC(=O)S[C@@H]1CC2=CC(=O)CC[C@]2(C)[C@H]2CC[C@@]3(C)[C@@H](CC[C@@]34CCC(=O)O4)[C@H]12,15 µM (active),inactive
O=C(O)c1ccccc1,,inactive
CCOC(=O)C(C)Oc1ccc(Oc2cnc3cc(Cl)ccc3n2)cc1 (stereo not given),,inactive
CC(=O)[C@H]1CC[C@H]2[C@@H]3CCC4=CC(=O)CC[C@]4(C)[C@H]3CC[C@]12C,,inactive
N#CSCSc1nc2ccccc2s1,14.5 µM (active),inactive
C=CCOC(Cn1ccnc1)c1ccc(Cl)cc1Cl (stereo not given),3.55 µM (active),
CCCOC(=O)c1ccc(C(=O)OCCC)nc1,,inactive
Oc1ccc(C(c2ccc(O)cc2)C(Cl)(Cl)Cl)cc1,,inactive
CCCCCOC(=O)COc1cc(N2C(=O)C3=C(CCCC3)C2=O)c(F)cc1Cl,,inactive
S=C(S)NCCNC(=S)S.[Mn+2].[S-]C([S-])=NCCN=C([S-])[S-].[Zn+2],,inactive
C[C@]12CC[C@@H]3c4ccc(O)cc4C[C@@H](CCCCCCCCCS(=O)CCCC(F)(F)C(F)(F)F)[C@H]3[C@@H]1CC[C@@H]2O (stereo not given in full),,inactive

SMILES,AC50,outcome
C[C@]12C[C@H](O)[C@H]3[C@@H](CCC4=CC(=O)CC[C@@]43C)[C@@H]1CC[C@@H]2C(=O)CO,,inactive
O=C(Nc1ccc([N+](=O)[O-])cc1Cl)c1cc(Cl)ccc1O,0.7 µM (active),
CCCCOC(=O)C(C)Oc1ccc(Oc2ccc(C(F)(F)F)cn2)cc1 (stereo not given),,inactive
S=C([S-])NCCNC(=S)[S-].[Mn+2],,inactive
CCCN(CCC)c1c([N+](=O)[O-])cc(C(F)(F)F)c(N)c1[N+](=O)[O-],4.57 µM (active),
CCOC(=O)[C@H](C)Oc1ccc(Oc2nc3ccc(Cl)cc3o2)cc1,,inactive
COC(=O)c1c(Cl)nn(C)c1S(=O)(=O)NC(=O)Nc1nc(OC)cc(OC)n1,,inactive
CCOC(=O)C(C)Oc1ccc(Oc2nc3ccc(Cl)cc3o2)cc1 (stereo not given),,inactive
COC(=O)c1cccc(C)c1S(=O)(=O)NC(=O)Nc1nc(OCC(F)(F)F)nc(N(C)C)n1,,inactive
CCC(C)OC(=O)N1CCCCC1CCO (stereo not given),,inactive
O=C(c1ccccc1)C1CCCCC1,,inactive
CCCCC(CC)CN1C(=O)C2C3C=CC(C3)C2C1=O (stereo not given),17.4 µM (active),
CC(C)(C)[C@@H](O)[C@@H](Cc1ccc(Cl)cc1)n1cncn1,7.98 µM (active),
CCSC(=O)N(CC(C)C)CC(C)C,,inactive
CCOC(=O)c1ccc(O)cc1,100 µM (active),inactive
CCOC(=O)COc1cc(-n2ncc(C(F)(F)F)c(C)c2=O)c(F)cc1Cl,,inactive
CC(C)(c1ccc(O)cc1)c1ccc(O)cc1,,inactive
CCCOC(=O)NCCCN(C)C,,inactive
